Rows were chosen to be rich in hits. Some 2.6% of all compounds tested hit in one or more screens of this group.
CRFR2-BP ag = CRF-BP/CRF-R2 complex agonism | activation, % at 13.2 µM | AID 588473 | 350,000 tested, 0.46% active | HEK293 CRF-R2/CRF-BP, calcium dye fluorescence (FLIPR); percent of saturating CRF peptide response;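 active = activation of at least 50%, plus an integration ratio under a set limit after plate pattern correction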;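 also: plate controls were neutral control wells without compound for no effect and CRF at EC100 for full effect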
Myeloid diff 2 = promotes myeloid progenitor differentiation; ER-HoxA9 myeloid progenitors, lysozyme-GFP differentiation, flow cytometry; calls only at 10 µM; 360,000 tested, 1% active; AID 624256;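 active = normalized GFP-positive differentiation at or above the plate's own cutoff, the solvent-only control mean plus 3 SD; inconclusive = no clear call, values can overlap the other calls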;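 also: cells exposed to compound for four days before flow analysis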
IDE cell activ = activators of human insulin-degrading enzyme in cells. P14735. HEK cells, FAbeta-B cleavage, fluorescence polarization; 0% vehicle, 100% cell-free pure enzyme wells. activation, % at 5.96 µM. 340,000 tested, 0.073% active. AID 493087;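 active = activation above the mean of all tested compounds plus 3 SD, set per screening campaign, cut at about 17% in these data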
CRFBP-R2 block = blocks CRF-induced signaling of the CRF-BP/CRF-R2 complex | AID 588475 | inhibition, % at 11.8 µM | 350,000 tested, 0.59% active | HEK293 CRF-R2/CRF-BP, CRF-induced calcium fluorescence;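 active = inhibition of the ligand-induced calcium signal above about 50% at the single tested concentration, limit read from the data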
IDE inh = cellular human IDE inhibition; HEK cells, FAbetaB cleavage, fluorescence polarization; inhibition, % at 5.59 µM; P14735; 320,000 tested, 0.41% active; AID 434962;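 active = percent inhibition above the average of all tested compounds plus 3 SD, set per screening campaign, cut at about 16% in these data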;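 also: IDE supplied by intact live HEK cells; FP after avidin binding of uncleaved biotin substrate so inhibition keeps polarization high; 0% = DMSO wells and 100% = 60 µM reference IDE inhibitor Ii1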
TPT1 inh = inhibitors of Candida albicans tRNA 2'-phosphotransferase TPT1 | recombinant caTPT1, FP RNA substrate dephosphorylation | 300,000 tested, 0.81% active | inhibition, % at 5 µM;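 active = inhibition above the mean of all tested compounds plus 3 SD, set per screening campaign, cut at about 24% in these data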;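 also: plate controls were DMSO alone for no effect and ferristatin control at 100 nM for full effect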
TPT1 inh confirm = TPT1 (C. albicans) inhibition, confirmation; shares compounds with TPT1 inh; recombinant caTPT1, fluorescence polarization, RNase T1 coupled; inhibition, % at 5 µM; 2,400 tested, 74% active; AID 2149;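 active = inhibition above the primary screen limit, the mean inhibition of all tested compounds plus 3 SD, cut at about 25% in these data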
RNase T1 counter = counter-screen for TPT1 inhibitors: inhibitors of Aspergillus oryzae RNase T1; shares compounds with TPT1 inh; AID 2153; 2,400 tested, 83% active; inhibition, % at 5 µM; RNase T1 cleavage, fluorescence polarization, 1536-well;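 active = inhibition above the solvent-only control well mean plus 3 SD, limit set per screening run, cut at about 23% in these data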;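 also: plate controls were DMSO wells with enzyme for no effect and wells without RNase T1 for full effect; inhibitors block cleavage so intact labeled substrate keeps polarization high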
Target sequence (P00651 whole entry, looked up): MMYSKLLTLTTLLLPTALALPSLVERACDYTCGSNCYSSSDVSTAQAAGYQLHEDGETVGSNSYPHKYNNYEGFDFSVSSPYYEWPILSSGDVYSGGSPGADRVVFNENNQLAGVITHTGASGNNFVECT
Numbers without * were called inactive; i = inactive; ? = inconclusive; / = not tested or not shown; + = active, no number.

SMILES | CRFR2-BP ag | Myeloid diff 2 | IDE cell activ | CRFBP-R2 block | IDE inh | TPT1 inh | TPT1 inh confirm | RNase T1 counter
COc1ccccc1C(c1c(O)nc(SC)[nH]c1=O)c1c(O)nc(SC)[nH]c1=O | 1 | i | 3 | 12 | 0 | -2 | / | /
Cc1cc(-c2cccs2)c2c(N)c(C(=O)c3ccc4c(c3)OCO4)sc2n1 | 109* | + | -1 | -197 | 5 | 37* | 58* | 67*
COc1cc2cc3c(N)c(C(=O)Nc4sc(C)c(C)c4C#N)sc3nc2cc1OC | 7 | i | -8 | -2 | 4 | 36* | 39* | 49*
CC1CCCN(S(=O)(=O)c2cc3c4c(c2)C(C)C(=O)N4CCC3)C1 (stereo not given) | 0 | i | -3 | 2 | 2 | -1 | / | /
CCOc1ccc(NC(=S)Nc2ccc(OC)cc2)cc1 | 0 | i | -2 | 4 | 5 | 0 | / | /
Cc1ccc(C(=O)O)cc1N1C(=O)c2cccc3c([N+](=O)[O-])ccc(c23)C1=O | 6 | / | 1 | -4 | 6 | -12 | / | /
O=c1oc2ccccc2nc1/C=C(O)/C=C\c1ccccc1 | 2 | i | 3 | -26 | 6 | 27* | 17 | 28*
CC1=C(C#N)C(=O)N(C2CCS(=O)(=O)C2)C(=O)/C1=C\c1ccco1 (stereo not given) | / | / | / | / | 8 | 74* | 85* | 10
COc1ccc(NC(=O)C2(C)Cc3c(-c4cccc(C(N)=O)c4)ccnc3O2)cn1 (stereo not given) | / | i | / | / | / | / | / | /
COC(=O)C1=NN(c2ccc(C)cc2)C2(S1)SC(C(C)=O)=C(C)N2c1ccccc1 (stereo not given) | -1 | i | 2 | 12 | 3 | -1 | / | /
Cc1ccc2c(-c3csc(N)n3)c[nH]c2c1 | / | / | / | / | 8 | 26* | 15 | 27*
CCC(C)NC(=O)c1cc2c(=O)[nH]c3ccc(C)cc3c2s1 (stereo not given) | 1 | i | 3 | -52 | 0 | 29* | 7 | 14
COc1cccc(/C=C/C(=O)c2c(O)cc(C)oc2=O)c1O | 0 | i | 3 | 0 | 8 | 33* | 2 | 7
CCC1(CC)NC(=O)N(CC(=O)Nc2sc3c(c2C(N)=O)CCC3)C1=O | 0 | i | 5 | -6 | 4 | 28* | 37* | 48*
N#C/C(=C\c1cc(O)c(O)c(O)c1)C(N)=O | 21 | i | -3 | 3 | 2 | 33* | 27* | 36*
CCOC(=O)c1ccc(CNC(=O)Cn2nnc(-c3ccccc3)n2)o1 | 143* | i | 3 | -100 | 4 | -2 | / | /
Cc1ccc2cc3c(N)c(C(=O)N4CCOCC4)sc3nc2c1 | 4 | i | -3 | -15 | 1 | 4 | / | /
Cc1ccc(CN2CCC(C)(Oc3cccc(Cl)c3)C2)cc1 (stereo not given) | / | i | / | / | / | / | / | /
Cn1nnnc1Sc1ncnc2scc(-c3ccc([N+](=O)[O-])cc3)c12 | 4 | ? | 0 | 6 | 0 | / | / | /
NC(=O)c1c(NC(=O)C2c3ccccc3Oc3ccccc32)sc2c1CCCCC2 | 3 | i | -6 | -2 | 5 | 27* | 14 | 22*
CN1CCc2c(sc3nc(NN)n(-c4ccc(Cl)cc4)c(=O)c23)C1 | 9 | i | 6 | -10 | 2 | 38* | 18 | 24*
O=c1c2ccccc2nc(/C=C/c2ccccc2)n1CCCO | 1 | i | 1 | -2 | 10 | -2 | / | /
COc1ccccc1N1CCN(C2CCCN(C(=O)CC(F)(F)F)C2)CC1 (stereo not given) | -2 | i | 6 | -1 | 5 | 1 | / | /
N#C/C(=C\C=C\c1ccccc1)c1nc(-c2ccc3c(c2)OCO3)cs1 | 65* | i | 1 | -74 | 0 | 37* | 36* | 47*
O=C(CNC(=O)c1ccc(F)cc1)N/N=C/c1cccnc1 | -1 | i | -3 | 10 | -1 | -3 | / | /
NC(=O)C[n+]1cccc2ccccc21 | 8 | i | 4 | 5 | -8 | -62 | / | /

From PubChem BioAssay
